From PubChem BioAssay AID624481 (The Scripps Research Institute Molecular Screening Center, 2012) come the findings set out here.

A number with no mark means an inactive call. Activity calls are given as the source filed them. No stated cut-off is given here; in the data, active means inhibition above about 50%; inactive means the rest.

The test deals with Prolyl endopeptidase-like (Mus musculus) (UniProt Q8C167). As to the kind of experiment: mouse PREPL enzyme inhibition by screening hits – biochemical, gel-based competitive ABPP, fluorescence, HTS hits, PREPL inhibitor project (AID 624481). Conditions: purified mouse PREPL, at 20 µM, active compounds read high.
Prolyl endopeptidase-like (Mus musculus), sequence (Q8C167 whole entry, looked up): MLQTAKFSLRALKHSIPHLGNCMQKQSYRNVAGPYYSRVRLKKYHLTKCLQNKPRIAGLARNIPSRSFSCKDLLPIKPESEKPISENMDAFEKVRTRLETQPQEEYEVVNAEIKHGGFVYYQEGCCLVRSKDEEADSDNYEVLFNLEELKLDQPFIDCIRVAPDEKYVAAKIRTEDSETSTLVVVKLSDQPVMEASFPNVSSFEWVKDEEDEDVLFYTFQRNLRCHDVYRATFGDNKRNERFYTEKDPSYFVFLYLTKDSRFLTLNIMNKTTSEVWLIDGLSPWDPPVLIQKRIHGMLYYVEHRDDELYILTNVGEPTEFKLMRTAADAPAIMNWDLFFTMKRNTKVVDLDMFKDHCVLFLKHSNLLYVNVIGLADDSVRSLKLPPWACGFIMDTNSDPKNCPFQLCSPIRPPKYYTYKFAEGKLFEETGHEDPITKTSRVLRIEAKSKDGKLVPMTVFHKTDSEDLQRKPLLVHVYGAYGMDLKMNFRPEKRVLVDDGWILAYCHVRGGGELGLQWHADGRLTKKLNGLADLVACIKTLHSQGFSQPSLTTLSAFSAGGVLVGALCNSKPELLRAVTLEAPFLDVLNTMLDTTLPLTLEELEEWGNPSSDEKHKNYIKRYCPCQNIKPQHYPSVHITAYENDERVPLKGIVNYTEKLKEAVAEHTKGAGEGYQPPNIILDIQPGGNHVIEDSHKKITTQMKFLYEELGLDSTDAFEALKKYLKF
Regarding `Cc1ccn2c(Nc3ccc4c(c3)OCO4)c(-c3ccccn3)nc2c1`, the inhibition was -41%. Turning to `COc1ccc(NC(=O)c2ccc(-c3ccc(-c4noc(C)n4)cc3C)cc2)cc1N1CCN(C)CC1`, the inhibition is -16%. The result for `COc1ccc(CCNC(=O)c2cc3c(=O)n4cccc(C)c4nc3n(CCCN3CCOCC3)c2=N)cc1` reads -87%; that for `Cc1cc(C)c2nc(N3C(=O)C(O)=C(C(=O)c4ccco4)C3c3ccco3)sc2c1` (configuration not stated), 45%.

Consider `O=C(C1=C[C@@H](c2ccccc2)C[C@@H](OCc2ccc(CO)cc2)O1)N1CCN(Cc2ccc3c(c2)OCO3)CC1`, for which the inhibition was -73%. On to `O=C1c2c(O)ccc(O)c2C(=O)c2c(NCCNCCO)ccc(NCCNCCO)c21`, for which the inhibition was -46%.

In the case of `Cc1ccc2nc3c(cc(C(=O)NCCc4ccccc4)c(=N)n3CCCN3CCOCC3)c(=O)n2c1`, the inhibition was -43%.

On to `COc1ccc(NCc2nc3ccccc3n2CCOc2ccc(C)cc2)cc1`, for which the inhibition is -75%. With `CN1CCN(C(=O)C2=C[C@@H](c3ccc(C(F)(F)F)cc3)C[C@@H](OCCCCO)O2)CC1`, the inhibition was -28%. Turning to `Cc1ccc(C2=CC(c3ccc(N(C)C)cc3)n3nnnc3N2)cc1` (configuration not stated), the inhibition was -77%.

As to `COc1ccc(CCNC(=O)c2cc3c(=O)n4ccccc4nc3n(CCCN3CCOCC3)c2=N)cc1`, the inhibition is -26%. Regarding `CC1(C)N=C(N)N=C(N)N1c1ccc(Oc2ccc(Cl)cc2)c(Cl)c1`, the inhibition is -35%. As to `C#CCOCCOCCOCCNc1nc(N2CCN(C(=O)[C@H](Cc3cc4ccccc4[nH]3)n3cc([C@@H](N)C(C)CC)nn3)CC2)nc(N2CCN(C(=O)[C@H](CCCCN)n3cc([C@@H](N)CC(C)C)nn3)CC2)n1` (some centres not stated), the inhibition was -29%. The result for `c1ccc(-c2nc(N3CCCCCC3)c3ccccc3n2)nc1` reads -104%; that for `C=CC[n+]1c(-c2ccc(Cl)cc2Cl)csc1Nc1ccc(NC(C)=O)cc1`, -43%. With `COc1ccc(-c2c(-c3ccccc3)c(C(=O)C(=O)NCCCN(C)C)n3ccc4cc(OC)c(OC)cc4c23)cc1OC`, the inhibition was -15%. In the case of `Cc1ccc(-c2csc(=Nc3cccnc3)n2CCCn2ccnc2)cc1C`, the inhibition is -52%. `COc1ccc(N2CCN(C(=O)CN3C(=O)NC(C)(c4ccc5ccccc5c4)C3=O)CC2)cc1` (configuration not stated): the inhibition is -26%.

Take `Oc1sc(C=Nc2ccc(F)cc2)c2ccccc12`: the inhibition is 20%. Turning to `Cc1c(NCc2cc(Cl)cc(Cl)c2O)c(=O)n(-c2ccccc2)n1C`, the inhibition is -28%. Under `Nc1[nH]n2c(=O)c3c(nc2c1N=Nc1ccccc1)CCCC3` stands 1%; under `COc1ccc(N2CCN(c3cc(C)nc4ccc(OC)cc34)CC2)cc1`, -69%.

On to `C#CCOCCOCCOCCNc1nc(N2CCN(C(=O)[C@H](CCCCN)n3cc([C@@H](N)C(C)CC)nn3)CC2)nc(N2CCN(C(=O)[C@H](Cc3cc4ccccc4[nH]3)n3cc([C@@H](N)CC(C)C)nn3)CC2)n1` (some centres not stated), for which the inhibition was -8%. With `CN1CCN(c2ccc(NC(=O)COc3cccc4ccccc34)cc2)CC1`, the inhibition was 15%. As to `O=C(C1=C[C@@H](c2ccc(C(F)(F)F)cc2)C[C@@H](OCCCCO)O1)N1CCN(Cc2ccc3c(c2)OCO3)CC1`, the inhibition was -20%. Turning to `C#CCOCCOCCOCCNc1nc(N2CCN(C(=O)C(Cc3cc4ccccc4[nH]3)n3cc(C(N)C(C)CC)nn3)CC2)nc(N2CCN(C(=O)C(Cc3cc4ccccc4[nH]3)n3cc(C(N)C(C)CC)nn3)CC2)n1` (configuration not stated), the inhibition is -161%.

For `O=C1N/C(=C/c2ccc(N3CCOCC3)cc2)C(=O)N1Cc1ccc(F)cc1`, the inhibition is -30%.

As to `Cc1ccc(Nc2nc(NCCO)c3ccccc3n2)cc1C`, the inhibition is -33%. Consider `CN(C)c1nc(-c2ccccn2)nnc1-c1ccccc1`, for which the inhibition is -28%.

For the compound `Cc1noc(C)c1S(=O)(=O)N(C)C[C@H]1Oc2c(NC(=O)Nc3ccc(C(F)(F)F)cc3)cccc2C(=O)N([C@H](C)CO)C[C@@H]1C`, the inhibition is 9%. As for `O=C(CSc1ccccc1F)Nc1ccc(N2CCOCC2)cc1`, the inhibition was -55%. Turning to `CN(C)c1ccc(C(CN)c2c[nH]c3ccccc23)cc1` (configuration not stated), the inhibition is -86%. Consider `COc1cccc(C2=CC(c3ccc(N(C)C)cc3)n3nnnc3N2)c1` (configuration not stated), for which the inhibition is -95%. Under `COc1cccc(N=Nc2c(N)[nH]n3c(=O)c4c(nc23)CCCC4)c1` stands 93% (active).

Turning to `O=C(C1=C[C@@H](c2ccc(C(F)(F)F)cc2)C[C@@H](OCc2ccc(CO)cc2)O1)N1CCN(Cc2ccc3c(c2)OCO3)CC1`, the inhibition was -49%. Turning to `Cc1ccccc1-c1ccc(Nc2ccc(N3CCOCC3)cc2)nn1`, the inhibition was 12%. The result for `Cc1ccc(OCC(=O)Nc2ccc(N3CCN(C(=O)c4ccco4)CC3)cc2)cc1C` reads 44%.

By inhibition is commonly meant the relative decrease from the control value, in per cent.
